Results filed as inconclusive are left out. More than one record can exist for a structure, and the calls need not agree. Calls of active or inactive are those of the source. Rule for the calls: active = hit-call score of the fitted dose curve at least 0.9, where 1 is the maximum; inconclusive = response in the unintended direction; inactive = score below 0.9.
Target: Glucocorticoid receptor (Homo sapiens) (UniProt P04150)
Test: ATG_GR_TRANS: Attagene TRANS-FACTORIAL HepG2 Assay for human Glucocorticoid Receptor (GR) (AID 2282978);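 note: activators score as hits since higher reporter transcript over DMSO is fitted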
Settings: HepG2 Attagene TRANS GR reporter, mRNA transcription
Method: ATG_TRANS is a cell-based, multiplexed-readout assay that uses HepG2, a human liver cell line, with measurements taken at 24 hours after chemical dosing in a 24-well plate.ATG_GR_TRANS is one of 30 assay component(s) measured or calculated from the ATG_TRANS assay. It is designed to make measurements of mRNA induction, a form of inducible reporter, as detected with fluorescence intensity signals by Reverse transcription polymerase chain reaction (RT-PCR) and Capillary electrophoresis technology.Data from the assay component ATG_GR_TRANS was analyzed into 1 assay endpoint. This assay endpoint, ATG_GR_TRANS, was analyzed in the positive analysis fitting direction relative to DMSO as the negative control and baseline of activity. Using a type of inducible reporter, measures of mRNA for gain-of-signal activity can be used to understand the reporter gene at the transcription factor-level as they relate to the gene NR3C1. Furthermore, this assay endpoint can be referred to as a primary readout, because this assay has produced multiple assay endpoints where this one serves a reporter gene function. To generalize the intended target to other relatable targets, this assay endpoint is annotated to the nuclear receptor intended target family, where the subfamily is steroidal.
Human liver HepG2 cells are transiently transfected with multiple reporter transcription units (MRTUs) in 6-well plates using FuGene 6 reagent (Roche; 3 ml FuGene/1 mg DNA). The MRTU constructs are regulated by a cis-regulating element (promoter). […] A major difference between the CIS and TRANS system is that in CIS activities of endogenous TFs are measured, whereas the TRANS assay evaluates changes in activities of exogenous, chimeric NR-Gal4 proteins. […] At the end of 24 hour incubation, total RNA was isolated using TriZol reagent (Invitrogen). The isolated RNA is then reverse-transcribed using oligo(dT) primer and Mo-MLV reverse transcriptase (Invitrogen) with DNAse I (Ambion) treatment for 30 min. The one-tenth of the produced cDNA was amplified by PCR using Taq DNA polymerase (Invitrogen) and two reporter sequence-specific primers. The PCR products were fluorescently labeled by primer extension with 6-arboxyfluorescein (6-FAM) 5'-labeled reporter sequence-specific primer (2 min at 95 C, 20 s at 68 C and 10 min at 72 C) and these products were digested with 5U of HpaI (New England Biolabs) for 2h at 37 C. The fragments were purified using Qiaquick PCR columns (Qiagen), analyzed on an ABI 3130xL genetic analyzer (Applied Biosystems) with peak positions identified by using a set of X-rhodamine (ROX)-labeled MapMarker1000 molecular weight standards (BioVentures). The raw capillary electrophoresis data was processed using Attagraph software (Attagene).

Glucocorticoid receptor (Homo sapiens), sequence (P04150 whole entry, looked up): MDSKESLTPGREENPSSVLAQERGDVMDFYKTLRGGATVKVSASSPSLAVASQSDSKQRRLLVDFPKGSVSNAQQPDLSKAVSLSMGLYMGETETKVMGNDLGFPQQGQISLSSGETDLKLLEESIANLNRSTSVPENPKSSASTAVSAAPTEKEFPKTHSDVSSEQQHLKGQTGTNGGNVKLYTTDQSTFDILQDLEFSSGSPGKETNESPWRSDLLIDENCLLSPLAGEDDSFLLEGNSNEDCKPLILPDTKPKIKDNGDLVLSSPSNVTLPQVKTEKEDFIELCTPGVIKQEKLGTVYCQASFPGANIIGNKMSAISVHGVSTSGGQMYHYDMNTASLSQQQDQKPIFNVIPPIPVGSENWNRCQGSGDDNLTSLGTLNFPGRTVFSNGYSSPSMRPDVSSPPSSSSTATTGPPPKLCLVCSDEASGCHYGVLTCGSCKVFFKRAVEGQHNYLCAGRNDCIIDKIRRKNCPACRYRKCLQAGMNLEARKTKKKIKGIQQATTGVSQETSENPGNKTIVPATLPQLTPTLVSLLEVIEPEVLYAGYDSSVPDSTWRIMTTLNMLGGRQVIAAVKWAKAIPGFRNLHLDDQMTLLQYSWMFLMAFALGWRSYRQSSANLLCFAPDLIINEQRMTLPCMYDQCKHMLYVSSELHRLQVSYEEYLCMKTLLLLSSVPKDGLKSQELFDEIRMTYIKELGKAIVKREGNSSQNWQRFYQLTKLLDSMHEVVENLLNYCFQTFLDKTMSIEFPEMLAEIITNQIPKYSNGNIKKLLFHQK

How did the outcome turn out when `NS(=O)(=O)O` was run?
The outcome was “inactive”.

For `Clc1ccc2c(Cl)ccnc2c1`, which outcome is on record?
The outcome was “inactive”.

With `CCCCC=O` as the compound, how does the outcome read?
The outcome was “inactive”.

With `CCC(C)c1ccccc1O` (stereo not given) as the compound, how does the outcome read?
The outcome was “inactive”.

How did the outcome turn out when `O=S(=O)(O)C(F)(F)C(F)(F)C(F)(F)C(F)(F)C(F)(F)C(F)(F)C(F)(F)C(F)(F)C(F)(F)C(F)(F)F` was run?
Its outcome is “inactive”.

With `NC(=NCCCCCCN=C(N)/N=C(\N)Nc1ccc(Cl)cc1)/N=C(\N)Nc1ccc(Cl)cc1` as the compound, how does the outcome read?
Its outcome is “inactive”.

And the AC50?
Its AC50 is 25.3 µM (active).

For `OCC(CO)(CBr)CBr`, which outcome is on record?
Its outcome is “inactive”.

For `CCOC(=O)CN[C@@H](C(=O)N1CC[C@H]1C(=O)NCc1ccc(/C(N)=N/O)cc1)C1CCCCC1`, which outcome is on record?
Its outcome is “inactive”.

For `Nc1ccc(O)c(C(=O)O)c1`, which outcome is on record?
The outcome was “inactive”.

For `CCN(CCC#N)c1ccccc1`, which outcome is on record?
Its outcome is “inactive”.

How did the outcome turn out when `CC1CCC(CO)CC1` (stereo not given) was run?
The outcome was “inactive”.

With `O=P(O)(O)CCC(F)(F)C(F)(F)C(F)(F)C(F)(F)C(F)(F)C(F)(F)C(F)(F)C(F)(F)F` as the compound, how does the outcome read?
The outcome was “inactive”.

Which outcome does the source give for `O=C(c1ccccc1)c1ccccc1` here?
The outcome was “inactive”.

For `Cc1ccccc1OCC(=O)O`, which outcome is on record?
Its outcome is “inactive”.

Which outcome does the source give for `c1ccc(CNc2ncnc3c2ncn3C2CCCCO2)cc1` (stereo not given) here?
Its outcome is “inactive”.

With `CCO[Si](C)(C)OCC` as the compound, how does the outcome read?
Its outcome is “inactive”.

`O=C(O)CCC(F)(F)C(F)(F)C(F)(F)C(F)(F)C(F)(F)F` was tested. Which outcome did it give?
Its outcome is “inactive”.

With `CCC(=O)C=Cc1ccc(OC)cc1` as the compound, how does the outcome read?
The outcome was “inactive”.

Which outcome does the source give for `Cc1ccc2ccc3ccc(C)cc3c2c1` here?
Its outcome is “inactive”.

Which outcome does the source give for `CC(C)c1c(C(=O)Nc2ccccc2)c(-c2ccccc2)c(-c2ccc(F)cc2)n1CC[C@@H](O)C[C@@H](O)CC(=O)O` here?
Its outcome is “inactive”.

How did the outcome turn out when `Cc1cc(C(=C2C=CC(=Nc3ccc(S(=O)(=O)O)cc3)C=C2)c2ccc(Nc3ccc(S(=O)(=O)O)cc3)cc2)cc(S(=O)(=O)O)c1N` was run?
The outcome was “inactive”.

Which outcome does the source give for `CCOC=O` here?
Its outcome is “inactive”.

`CCc1cccc(CC)c1N(COC)C(=O)CS(=O)(=O)O` was tested. Which outcome did it give?
The outcome was “inactive”.

For `CCCCCC(C)OC(=O)COc1ccc(Cl)c2cccnc12` (stereo not given), which outcome is on record?
The outcome was “inactive”.

`C=CC(=O)OCC(CO)(COCC(COC(=O)C=C)(COC(=O)C=C)COC(=O)C=C)COC(=O)C=C` was tested. Which outcome did it give?
The outcome was “inactive”.

How did the outcome turn out when `CC1=NN(c2ccccc2)C(=O)C1` was run?
Its outcome is “inactive”.

`CCOC=C(C(=O)OCC)C(=O)OCC` was tested. Which outcome did it give?
Its outcome is “inactive”.

How did the outcome turn out when `Clc1ccc(Nc2nnc(Cc3ccncc3)c3ccccc23)cc1` was run?
Its outcome is “inactive”.

For `c1cc2cccc3c4cccc5cccc(c(c1)c23)c54`, which outcome is on record?
Its outcome is “inactive”.

For `FC(OC(F)(F)C(F)(F)C(F)(F)F)C(F)(F)F` (stereo not given), which outcome is on record?
The outcome was “inactive”.

How did the outcome turn out when `C=COC(=O)C(C)(C)CCCCCC` was run?
The outcome was “inactive”.

How did the outcome turn out when `O=C1C=CC(=O)N1c1cccc(N2C(=O)C=CC2=O)c1` was run?
The outcome was “inactive”.

Which outcome does the source give for `CN(C)c1ccc(C(=C2C=CC(=[N+](C)C)C=C2)c2ccccc2)cc1` here?
The outcome was “inactive”.

For `COc1ccc(C#N)cc1`, which outcome is on record?
The outcome was “inactive”.

Which outcome does the source give for `CCCCCCCCCCCCCC[n+]1ccccc1` here?
The outcome was “inactive”.

For `Cc1[nH]nc2c1N=C(c1ccccc1Cl)c1cc([N+](=O)[O-])ccc1N2`, which outcome is on record?
Its outcome is “inactive”.

Which outcome does the source give for `O=C(O)C(F)(F)OC(F)(F)C(F)(F)OC(F)(F)C(F)(F)OC(F)(F)C(F)(F)C(F)(F)C(F)(F)F` here?
Its outcome is “inactive”.

With `FC(F)(F)C1(F)C(F)(F)C(F)(F)C(F)(F)C(F)(C(F)(F)F)C1(F)F` (stereo not given) as the compound, how does the outcome read?
Its outcome is “inactive”.

For `CCCCCCCCCCCCCCC`, which outcome is on record?
The outcome was “inactive”.
